# The full list was thinned out, with hits kept by preference.
# DT40 TDP1 CPT = qHTS for Inhibitors of human tyrosyl-DNA phosphodiesterase 1 (TDP1): qHTS in cells in presence of CPT. chicken DT40 Tdp1-/-;hTDP1 cells + 20 nM CPT, ATP luminescence, 48 h. Potency, µM (highest dose often 46.2 µM), inactives show at the top dose activity change, negative = growth inhibition, actives largely listed as inhibitors. 12% of 420,000 active; further: potency means the concentration at half of the fitted maximal effect; nearly all actives have a fitted effect of over 55% in size
#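 Chicken DT40 Tdp1-/- cells stably complemented with human TDP1 were seeded at 400 cells/well in medium containing 20 nM camptothecin, exposed to pin-transferred compounds, and grown at 37 °C for at least 48 hr. Viability was read as ATP luminescence.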
# HT1080 IDH1KD tx = qHTS for induction of synthetic lethality in tumor cells producing 2HG: qHTS for the HT-1080-IDH1KD cell line | HT-1080 IDH1 knockdown viability, ATP luminescence, 48 h | Potency, µM (titrated, usually from 46.1 µM), for the others: top-dose activity, negative = toxicity, most hits filed as cytotoxic | 2% of 360,000 active | AID 686971, 2013;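 further: potency means the concentration at half of the fitted maximal effect; 0% = DMSO wells and -100% = cell-free medium wells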
#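 % activity derives from luminescence (CellTiter-Glo), normalised to DMSO and no-cell wells. HT-1080-IDH1KD cells, 750/well, had 48 h compound exposure at 37 °C.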
# HT1080-NT tox = qHTS for induction of synthetic lethality in tumor cells producing 2HG: qHTS for the HT-1080-NT fibrosarcoma cell line; HT-1080-NT fibrosarcoma viability, CellTiter-Glo ATP luminescence, 48 h; 1.6% of 360,000 active; Potency, µM (top dose mostly 46.1 µM), for the others: at the highest dose activity, negative = less viability, most hits filed as cytotoxic;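 further: NT is the 2HG producing partner of a matched IDH1 knockdown line; potency means the concentration at half of the fitted maximal effect; 0% = DMSO-treated cells and -100% = media-only wells without cells; nearly all actives have a fitted effect of over 55% in size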
#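 Viability of the 2HG-overproducing fibrosarcoma line after 48 hours of compound exposure at 37 degrees C was determined by luminescence with CellTiter-Glo, and concentration-effect curves were then fitted and categorized.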
# ALOX12 inh = Primary qHTS assay for inhibitors of human arachidonate 12S-lipoxygenase (ALOX12): Round 2. AID 1671190, 2021. Potency, µM (series often up to 108 µM), for inactives: top-dose activity change, negative = inhibition, usual class: inhibitors. 1.1% of 580,000 active. purified 12hLO, xylenol orange hydroperoxide absorbance; further: potency means the concentration at half of the fitted maximal effect
# Target sequence (P18054 whole entry, looked up): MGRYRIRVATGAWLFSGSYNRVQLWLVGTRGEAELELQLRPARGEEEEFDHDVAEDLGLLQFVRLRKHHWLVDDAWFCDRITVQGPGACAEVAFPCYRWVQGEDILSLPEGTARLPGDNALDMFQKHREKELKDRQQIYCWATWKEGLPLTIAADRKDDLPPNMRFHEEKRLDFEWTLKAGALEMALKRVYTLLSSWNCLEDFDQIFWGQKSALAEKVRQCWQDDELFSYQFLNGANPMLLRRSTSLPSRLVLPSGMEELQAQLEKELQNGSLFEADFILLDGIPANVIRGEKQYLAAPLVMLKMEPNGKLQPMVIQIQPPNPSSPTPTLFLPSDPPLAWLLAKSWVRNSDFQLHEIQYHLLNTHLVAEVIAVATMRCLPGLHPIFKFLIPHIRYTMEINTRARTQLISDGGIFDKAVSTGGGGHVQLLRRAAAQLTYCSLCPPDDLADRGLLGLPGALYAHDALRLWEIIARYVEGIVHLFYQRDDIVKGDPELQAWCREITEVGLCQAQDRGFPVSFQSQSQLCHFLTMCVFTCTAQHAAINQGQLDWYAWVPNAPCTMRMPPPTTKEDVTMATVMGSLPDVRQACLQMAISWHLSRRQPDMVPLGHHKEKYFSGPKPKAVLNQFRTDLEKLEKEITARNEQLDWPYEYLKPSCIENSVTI
#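 Purified human 12hLO (150 nM final) in 25 mM Hepes, 0.01% Triton X-100, pH 7.0 was preincubated 15 min at room temperature with compound. Then 40 uM arachidonic acid was added, 30 min. Hydroperoxide was read by Fe-XO absorbance ratio 573/405 nm.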
# IL1B secr inh = qHTS for Inhibitors of Inflammasome Signaling: IL-1-beta AlphaLISA Primary Screen. THP-1 LPS/ATP IL-1B secretion, AlphaLISA, 16 h; stronger effect = lower value. activity change, % at 57.5 µM. 4.7% of 360,000 active. AID 743279, 2014; in the data active means activity change below about -50%; inconclusive means mostly about -30% to -49%
#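 THP-1 cells pretreated 1 hr with compounds (up to 57.5 uM final), then stimulated with LPS (250 ng/mL final) plus ATP (1.25 mM final); secreted IL-1B measured by AlphaLISA after 16 hr, decreased signal indicating inhibition.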
# TDP1 cell noCPT = qHTS for Inhibitors of human tyrosyl-DNA phosphodiesterase 1 (TDP1): qHTS in cells in absence of CPT; DT40 Tdp1-/- hTDP1 cells, no CPT, ATP luminescence, 48 h; Potency, µM (series often up to 46.2 µM), for inactives: at the highest dose activity change, negative = growth inhibition, actives largely listed as inhibitors; 15% of 420,000 active; AID 686978, 2013; further: potency means the concentration at half of the fitted maximal effect; nearly all actives have a fitted effect of over 55% in size
#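 Chicken DT40 Tdp1-/- cells complemented with human TDP1, screened without camptothecin (DMSO vehicle only), 400 cells/well. Compounds pin-transferred, cells incubated at 37 °C for at least 48 hr. Growth read as ATP-dependent luminescence (CellTiter-Glo, 30 min at RT).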
# * marks the source's active call; other numbers are inactive results; ? = inconclusive; . = not tested or not shown; ! = a repeat was not active; [ ] = remark or other dose. Unless noted, the call rests on the fitted dose curve; in most records, active means well fitted curve in the direction sought with a large enough effect; inconclusive means small, poorly fitted or top-dose-only effect, or another doubt; inactive means no such curve, though single readings can be large; an effect the other way counts as inactive or inconclusive. Unless noted, on the % scale 0 is the no-effect control and ±100 the full control effect.
SMILES,DT40 TDP1 CPT,HT1080 IDH1KD tx,HT1080-NT tox,ALOX12 inh,IL1B secr inh,TDP1 cell noCPT
Cc1cccc(N2CCN(C(C(=O)NCc3ccccc3)c3ccc(F)cc3)CC2)c1C (configuration not stated),23µM*,?,?,3%,13,21µM*
CCC(=O)OC1(C)C(=O)C=C2C=C(c3ccc(C#N)cc3)OC=C2C1=O (configuration not stated),-2%,0%,0%,5.6µM*,6,-12%
Cc1nc2ncnn2c(N2CCN(S(=O)(=O)c3ccc(Br)cc3)CC2)c1C,?,7%,7%,1%,39,4.6µM*
COc1ccc(CCNC(=O)Nc2ccc3c(c2)c(=O)n(C)n3Cc2ccc(Cl)cc2)cc1OC,8.2µM*,-25%,-24%,?,-16,?
O=C(/C=C/c1ccc(OCc2ccccc2)c(OCc2ccccc2)c1)c1cccnc1,?,?,?,11%,-95*,12µM*
COc1ccccc1C(=O)N1CCC2(CC1)NC(=O)N(c1cccc(F)c1)N2,.,.,.,2.5µM*,.,.
COc1cc(C=O)cc(Cl)c1OCc1cccc(C(=O)O)c1,.,.,.,43%,.,.
Cc1cccn2cc(CCNC(=O)Cc3cccs3)nc12,6%,13%,13%,9%,-74*,1%
N=c1oc2cc(O)ccc2cc1C(=O)Nc1ccc(Cl)cc1,?,?,-4%,-17%,-89*,8%
CCOC(=O)/C(O)=C(\C#N)c1nc2ccccc2[nH]1,-10%,17%,6%,3%,9,-20%
Cc1[nH]c2ccccc2c1CN1CCc2ccccc2C1,10µM*,-1%,-17%,?,?,12µM*
COc1ccc(CN(Cc2ccco2)c2cnc(S(C)(=O)=O)nc2C(=O)Nc2ccc(C)cc2C)cc1,?,.,.,-1%,.,?
COc1cc(/C=C(/C#N)c2ccc(C)cc2)ccc1Oc1ccc([N+](=O)[O-])cn1,?,6%,0%,-19%,-69*,?
COC(=O)CCCC[C@@H]1O[C@H](CCc2ccccc2)Cc2[nH][nH]c(=O)c21,-18%,5%,1%,134%,34,?
O=C(NCCCc1ccccc1)c1nn(-c2ccccc2)nc1CO,?,.,.,-30%,.,?
N#CC1=C(N)N(c2cccc(F)c2)C2=C(C(=O)OC2)C12C(=O)N(Cc1ccccc1F)c1ccccc12 (configuration not stated),.,.,.,-29%,.,.
O=C(N/N=C/c1ccc2c(c1)OCO2)c1ccccn1,?,?,?,3%[57.4 µM],-24,?
COC(=O)CCC(=O)NC1CC(C)(C)Cc2c1cnn2-c1ccc(F)cc1 (configuration not stated),0.58µM*,-6%,-6%,8%,26,?
COc1cc(-c2nc3ccccn3c2NCC2CCCO2)ccc1O (configuration not stated),?,-6%,6%,-10%,-3,?
COc1ccc(CCNC(=O)COc2ccc(S(=O)(=O)NC3CCCCC3)cc2Cl)cc1OC,23µM*,-19%,-16%,21%,26,16µM*
O=C(Nc1ccc(Cl)c(S(=O)(=O)N2CCOCC2)c1)c1cc2ccccc2oc1=O,?,9%,4%,7%,7,?
CC1(C)C(/C=C/C=C/C=C/C=C2\N(CCCCS(=O)(=O)O)c3ccc4ccccc4c3C2(C)C)=[N+](CCCCS(=O)(=O)[O-])c2ccc3ccccc3c21,-4%,-28%,-29%,.,-77*,-3%
COc1ccc(/C=N/NC(=O)c2cccnc2)cc1CN1CCOCC1,11%,-4%,1%,-5%,49,-3%
CCOC(=O)N1CCN(C(=O)C[C@@H]2C[C@@]3(C(=O)OCC)CCC=C3N(Cc3cccc4ccccc34)C2=O)CC1,?,-14%,0%,?,10,16µM*
O=C(COC(=O)C1CC1)Nc1nc(-c2ccc(F)c(F)c2)cs1,21µM*,-1%,-1%,0%,-29,10µM*
SMILES,DT40 TDP1 CPT,HT1080 IDH1KD tx,HT1080-NT tox,ALOX12 inh,IL1B secr inh,TDP1 cell noCPT
CC1(C)CC(=O)C2=C(C1)OC1=C(C(=O)CC(C)(C)C1)C2c1cc([N+](=O)[O-])cc([N+](=O)[O-])c1O,?,?,-20%,?,6,?
C[C@H]1CN([C@@H](C)CO)C(=O)Cc2cc(NC(=O)CCC(F)(F)F)ccc2O[C@H]1CN(C)S(=O)(=O)c1ccc(Cl)cc1,5.2µM*,4.6µM*,3.7µM*,?,50,?
CCCCNC(=S)Nc1ccc(-c2nc3ccc(C)cc3s2)cc1,?,10%,4%,-15%,6,18µM*
CC(=O)NC1(C)CCCN(Cc2cccc(-c3cccc(F)c3)c2)C1 (configuration not stated),.,.,.,-1%[176 µM],.,.
O=C1C(C=NCc2ccncc2)=C(O)c2ccccc21,-3%,-9%,-2%,5%,29,-2%
COc1cc(CNS(=O)(=O)c2ccc3c(c2)CC(C)N3C(C)=O)cc(OC)c1OC (configuration not stated),10µM*,-12%,6%,3%,35,?
CCN1CCN(c2ccc(Cl)cc2NC(=O)c2ccco2)CC1,?,-9%,-20%,4%,-62*,?
CCNc1nc(NC(C)CC)nc(Oc2ccc(OCC)nn2)n1 (configuration not stated),10µM*,-2%,-17%,-3%,68,9.2µM*
COc1ccc(C2Cn3nnc(C(=O)N4CCC(C(N)=O)CC4)c3CO2)cc1 (configuration not stated),.,.,.,40%,.,.
O=C(NCc1ccco1)c1ccc2c(c1)N(Cc1cccc(Cl)c1)C(=O)c1ccccc1S2=O (configuration not stated),?,.,.,-35%,.,?
Cc1cccc(N2CCN(C(=O)c3c(C)oc4nc(C)nc(N5CCCC5)c34)CC2C)c1 (configuration not stated),?,.,.,-19%,.,?
O=C(NCCC(c1ccccc1)c1ccccc1)c1ccc[n+]([O-])c1,.,.,.,48%,.,.
COc1ccc(C(=O)NC(=S)NC(C)C)cc1Br,?,?,?,4µM*,0,?
COc1cccc(CC(=O)NCc2nnc3cc(-c4nc(C(C)C)no4)ccn23)c1,.,.,.,-4%,.,.
NS(=O)(=O)c1ccc(NC(=O)COC(=O)c2cc([N+](=O)[O-])ccc2Cl)cc1,3%,-4%,6%,-3%,-90*,7%
NC(=O)c1cc(S(=O)(=O)N2CCCC2)ccc1OCCOc1ccccc1,-5%,5%,4%,-9%,-51*,-22%

# Compound activity: PubChem BioAssay, National Center for Advancing Translational Sciences (NCATS)
